Data on 40 compounds can be found in PubChem BioAssay (Tox21).

Records with an inconclusive call do not appear. Activity calls are given as the source filed them. Calls follow the shape of the dose curve; as a rule, active = well fitted cell-killing curve with a large enough effect in the repeat runs; inconclusive = weak or mixed curves, or effect the other way; inactive = no such curve, though single readings can be large or run the other way.

This assay can be described thus: qHTS assay to identify small molecule antagonists of the vitamin D receptor (VDR) signaling pathway - cell viability counter screen (AID 743225). Also: nearly all actives have a fitted effect of over 50% in size. The conditions noted are these: VDR-bla HEK293T viability, CellTiter-Glo luminescence, 16 h; series mostly up to 61 µM. An excerpt: U.S. Tox21 Program National Center for Advancing Translational Sciences [NCATS] NIH Chemical Genomics Center [NCGC] U.S. Environmental Protection Agency [EPA] National Institutes of Environmental Health Sciences [NIEHS] National Toxicology Program [NTP] U.S. Food and Drug Administration [FDA] Tox21 Assay Overview: The vitamin D receptor (VDR), a member of nuclear hormone receptor superfamily, plays a critical role in calcium homeostasis and bone metabolism. It is also involved in cell differentiation and growth, and thrombogenicity. To identify the compounds that inhibit VDR signaling, the VDR-UAS-bla HEK 293T cell line (Invitrogen, Carlsbad, CA, USA) containing a beta-lactamase reporter gene under the control of an upstream activator sequence (UAS) was used to screen the Tox21 10K compound library. The cytotoxicity of the Tox21 compound library against the VDR-bla cell line was tested in parallel by measuring the cell viability using CellTiter-Glo assay (Promega, Madison, WI) in the same wells.
Tox21 Assay Protocol Summary: VDR-bla cells were dispensed at 2,000 cells/5 uL of assay medium per well into black wall/clear-bottom 1536-well plates using a Multidrop Combi (Thermo Fisher Scientific, Waltham, MA) dispenser. After the assay plates were incubated at a 37C and 5% CO2 for 4 h, 23 nL of compounds dissolved in DMSO, positive controls or DMSO only was transferred to the assay plate by a Pintool station (Kalypsys, San Diego, CA), followed by addition of 1 uL of 1-alpha, 25-Dihydroxy Vitamin D3 (3 nM, final concentration in the wells) using a Bioraptr Flying Reagent Dispenser (FRD) workstation (Beckman Coulter, Indianapolis, IN). The plates were incubated at 37C and 5% CO2 for 16 h, and then 1 uL of LiveBLAzerTM B/G FRET substrate was added using a Bioraptr FRD. The plates were incubated at room temperature for 2 h and fluorescence intensity was measured by an Envision plate reader (PerkinElmer, Shelton, CT). For cell viability readout that measures cytotoxicity, 3 ul/well of CellTiter-Glo reagent was added into the assay plates using a Bioraptr FRD. After 30 min incubation at room temperature, the luminescence intensity in the plates was measured using a ViewLux plate reader (PerkinElmer).
`FB(F)F`: the result was inactive.
As to `CCCCCCCCN1CCCC1=O`, the outcome was inactive.
For the compound `CCC(C)(CCCC(C)C)OC(C)=O` (stereo not given), the call was inactive.
As for `O=S(=O)(O)c1cccc2ccccc12`, the call was inactive.
In the case of `C=CCCCCCCCCC(=O)OCC` it was “inactive”; in that of `CC(C)C[C@@H](N)C(=O)O`, “inactive”; in that of `Cc1coc2ccccc2c1=O`, “inactive”.
In the case of `CCCCS(=O)(=O)N[C@@H](Cc1ccc(OCCCCC2CCNCC2)cc1)C(=O)O` it was “inactive”.
Take `CCCn1cc[n+](C)c1C`: the result was inactive.
Turning to `CN1[C@@H]2CC[C@H]1CC(OC(=O)C(O)c1ccccc1)C2` (stereo not given in full), the compound was called inactive.
In the case of `[K+]` it was “inactive”.
In the case of `Clc1cc(Cl)c(Cl)nc1Cl` it was “inactive”; in that of `NC(=O)N1c2ccccc2CC(=O)c2ccccc21`, “inactive”.
With `C[N+]12CCC(CC1)C(OC(=O)C(O)(c1ccccc1)c1ccccc1)C2` (stereo not given), the outcome was inactive.
On to `CCOC(=O)COc1cc(-n2ncc(C(F)(F)F)c(C)c2=O)c(F)cc1Cl`, for which the compound was classed as inactive.
With `O=C(O)c1cc(C(=O)O)cc(C(=O)O)c1`, the result was inactive.
In the case of `N[C@@H](CCC(=O)O)C(=O)O`, the compound was called inactive.
Take `O=C(O)Cc1csc(-c2ccc(Cl)cc2)n1`: the call was inactive.
As to `CC(=O)NC(=O)c1ccccc1O`, the result was inactive.
As to `Clc1cc(Cl)cc(Cl)c1`, the call was inactive.
In the case of `O=C(CO)[C@@H](O)[C@H](O)[C@H](O)CO` it was “inactive”.
Consider `CCCCCCCCCCCCSC`, for which the compound was classed as inactive.
For the compound `COc1ccnc(CS(=O)c2nc3cc(OC(F)F)ccc3[nH]2)c1OC` (stereo not given), the compound was classed as inactive.
In the case of `O=[N+]([O-])c1cncn1CCN1CCOCC1` it was “inactive”.
With `CC1=C(C/C=C(\C)CCC[C@H](C)CCC[C@H](C)CCCC(C)C)C(=O)c2ccccc2C1=O`, the compound was called inactive.
Turning to `O=C(O)CCCC[P+](c1ccccc1)(c1ccccc1)c1ccccc1`, the result was inactive.
Take `CC1=CC(=O)[C@H]2C[C@@H]1C2(C)C`: the compound was classed as inactive.
Take `CCCCN1C=CN(C)C1`: the result was inactive.
`CC(COc1ccccc1)NN` (stereo not given): the result was inactive.
On to `CCCc1nn(C)c2c(=O)[nH]c(-c3cc(S(=O)(=O)N4CCN(C)CC4)ccc3OCC)nc12`, for which the call was inactive.
Consider `c1ccc(Cc2ccccc2)cc1`, for which the compound was called inactive.
Consider `CC(=O)N1C[C@H](O)C[C@H]1C(=O)O`, for which the outcome was inactive.
For `O=C(O)CCSCCC(=O)O`, the result was inactive.
Take `C=C(C)C(=O)OCC1CCCO1` (stereo not given): the compound was classed as inactive.
In the case of `CC(=O)Oc1cccc(C)c1`, the outcome was inactive.
In the case of `CCOc1ccccc1OCC`, the compound was classed as inactive.
As for `Cc1ncc([C@@H](CCCCCCc2ccc3c(n2)NCCC3)CC(=O)O)cn1`, the call was inactive.
Take `CCCCOCCOC(=O)COc1cc(Cl)c(Cl)cc1Cl`: the compound was classed as inactive.
Regarding `COc1cc(-c2ccc(=O)[nH]n2)ccc1OC(F)F`, the outcome was inactive.
In the case of `CC(C)C(=O)OC(=O)C(C)C`, the call was inactive.
